Structures are written as SMILES. Inconclusive results are not listed. Values without a mark were called inactive. Calls of active or inactive are those of the source. Calls follow the shape of the dose curve; as a rule, active = well fitted curve in the direction sought with a large enough effect; inconclusive = small, poorly fitted or top-dose-only effect, or another doubt; inactive = no such curve, though single readings can be large; an effect the other way counts as inactive or inconclusive.

One assay is described as follows: Primary redox qHTS assay for identification of artifact compounds. (AID 1845223).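 Also: 0% = DMSO and 100% = reference compound.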 The following applies: Amplex Red/HRP redox cycling with DTT, fluorescence; series mostly up to 53.8 µM. The method in brief: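 Amplex Red (25 uM) and HRP (250 mU/mL) in HBSS, with compounds for 15 min, then 250 uM DTT for 30 min, room temperature, dark. Fluorescence 525/598 nm read; normalized to DMSO and 10 uM DA3003; Hill fit.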
(In general: Quantitative high-throughput screening tests each substance at several concentrations.)
Regarding `COc1cc(C)c(Sc2cnc(NC(=O)c3ccc(CNC(C)C(C)C)cc3)s2)cc1C(=O)N1CCN(C(C)=O)CC1` (stereo not given), the Potency entry was “inactive”.

Turning to `COc1cc(Nc2ncc(F)c(Nc3ccc4c(n3)N(COP(=O)(O)O)C(=O)C(C)(C)O4)n2)cc(OC)c1OC`, the Potency result was “inactive”.

For `CC1(O)CC(c2nc(-c3ccc4ccc(-c5ccccc5)nc4c3)c3c(N)nccn23)C1` (stereo not given), the Potency entry was “inactive”.

For the compound `Cc1cc(Nc2ncnc3ccc(-c4ccc(CNCCS(C)(=O)=O)o4)cc23)ccc1Oc1ccn2ncnc2c1`, the Potency result was “inactive”.

In the case of `CCCCOc1c(C(=O)c2c(F)cc(C)cc2F)cnc2n[nH]cc12`, the Potency result was “inactive”.

Consider `Cn1c(=O)n(-c2ccc(C(C)(C)C#N)cc2)c2c3cc(-c4cnc5ccccc5c4)ccc3ncc21`, for which the Potency entry is “inactive”.

Take `CC[C@@H]1C(=O)N(C)c2cnc(Nc3ccc(C(=O)NC4CCC(N5CCN(CC6CC6)CC5)CC4)cc3OC)nc2N1C(C)C` (stereo not given in full): the Potency result was “inactive”.

`CC(=O)c1c(C)c2cnc(Nc3ccc(N4CCNCC4)cn3)nc2n(C2CCCC2)c1=O`: the redox activity (% of DA3003) was -5.59% [at 6.41 µM].

Consider `NCC(=O)Nc1ccc(-n2nc(C(F)(F)F)cc2-c2ccc3c(ccc4ccccc43)c2)cc1`, for which the Potency result was “inactive”.

Regarding `CC[C@@]1(O)C(=O)OCc2c1cc1n(c2=O)Cc2cc3cc(O)ccc3nc2-1`, the Potency entry was “inactive”.

On to `CC(C)(C)c1cc(NC(=O)Nc2ccc(-c3cn4c(n3)sc3cc(OCCN5CCOCC5)ccc34)cc2)no1`, for which the Potency result was “inactive”.

On to `O=C(Nc1cc(C(F)(F)F)cc(C(F)(F)F)c1)c1cc(Cl)ccc1O`, for which the Potency entry is “inactive”.

As for `COC(=O)Nc1nc2ccc(C(=O)c3ccc(F)cc3)cc2[nH]1`, the Potency result is “inactive”.

As to `CN1CCN(Cc2ccc(NC(=O)Nc3ccc(Oc4cc(NC(=O)C5CC5)ncn4)cc3)cc2C(F)(F)F)CC1`, the Potency result is “inactive”.

On to `COc1cccc(-c2ccc(NC(=O)C3=C(C(=O)O)CCC3)c(F)c2)c1`, for which the Potency entry was “inactive”.

For the compound `Cc1c(Cn2c(C)nc3c(C(=O)O)cc(N4CCOCC4)cc32)cccc1C(F)(F)F`, the Potency result was “inactive”.

Consider `CC(C)c1cnn2c(NCc3ccccc3)cc(N[C@@H](CO)[C@H](O)CO)nc12`, for which the Potency result is “inactive”.

A further assay can be described thus: Quantitative High-Throughput drug screen in 47 multiple myeloma cell lines against the NCATS MIPE library collection: FR4_PLB cell viability assay (AID 1918924; also: nearly all actives have a fitted effect of over 35% in size; also: potency is read from the fitted curve at half-maximal effect). The following applies: FR4_PLB myeloma cells viability, CellTiter-Glo ATP, 48 h; series mostly up to 45.8 µM. The method in brief: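 Viability readout: CellTiter-Glo luminescence following 5 min room-temperature incubation with reagent. Prior exposure: 48 h, 37C, humidified 5% CO2, 500 cells per well.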
For orientation: ATP-based viability assays read luminescence as a measure of living cells.
Regarding `CN1CCN(c2cc(C(=O)Nc3ccc4c(c3)-c3c(c(C(N)=O)nn3-c3ccc(F)cc3)CC4)c(Cl)cn2)CC1`, the Potency is 16.6 µM (active).

For the compound `COc1cc(C)c(Sc2cnc(NC(=O)c3ccc(CNC(C)C(C)C)cc3)s2)cc1C(=O)N1CCN(C(C)=O)CC1` (stereo not given), the Potency is 14.8 µM (active).

Turning to `COc1cc(Nc2ncc(F)c(Nc3ccc4c(n3)N(COP(=O)(O)O)C(=O)C(C)(C)O4)n2)cc(OC)c1OC`, the Potency entry was “inactive”.

For the compound `CC(=O)OCC(=O)[C@@]1(O)[C@H](C)C[C@H]2[C@@H]3C=C(C)C4=Cc5c(cnn5-c5ccccc5)C[C@]4(C)[C@@H]3[C@@H](O)C[C@@]21C`, the Potency was 14.8 µM (active).

Turning to `CC1(O)CC(c2nc(-c3ccc4ccc(-c5ccccc5)nc4c3)c3c(N)nccn23)C1` (stereo not given), the Potency is 7.43 µM (active).

In the case of `Fc1cc(-c2cccc3ncc(-c4cnn(C5CCNCC5)c4)nc23)cc(F)c1CN1CCOCC1`, the Potency is 18.7 µM (active).

Regarding `Cc1cc(Nc2ncnc3ccc(-c4ccc(CNCCS(C)(=O)=O)o4)cc23)ccc1Oc1ccn2ncnc2c1`, the Potency is 18.7 µM (active).

As to `CCCCOc1c(C(=O)c2c(F)cc(C)cc2F)cnc2n[nH]cc12`, the Potency was 4.18 µM (active).

With `CC(C)c1nn(-c2c(Cl)cccc2Cl)c2nc(Cc3ccc(OCCO)cc3)[nH]c(=O)c12`, the Potency is 0.105 µM (active).

Turning to `CC[C@@H]1C(=O)N(C)c2cnc(Nc3ccc(C(=O)NC4CCC(N5CCN(CC6CC6)CC5)CC4)cc3OC)nc2N1C(C)C` (stereo not given in full), the Potency is 0.059 µM (active).

With `CC(=O)c1c(C)c2cnc(Nc3ccc(N4CCNCC4)cn3)nc2n(C2CCCC2)c1=O`, the Potency is 18.7 µM (active).

As to `C[C@@H]1COC(Nc2ccc3ncnc(Nc4ccc(OCc5nccs5)c(Cl)c4)c3c2)=N1`, the Potency was 16.6 µM (active).

In the case of `CC[C@@]1(O)C(=O)OCc2c1cc1n(c2=O)Cc2cc3cc(O)ccc3nc2-1`, the Potency was 1.18 µM (active).

Consider `O=C(O)[C@H](Cc1c[nH]c2ccccc12)N1C(=O)c2ccccc2C1=O`, for which the Potency result was “inactive”.

Regarding `C[C@@H](Oc1cc(-n2cnc3ccc(CN4CCN(C)CC4)cc32)sc1C(N)=O)c1ccccc1C(F)(F)F`, the Potency was 0.0332 µM (active).

For `O=C(Nc1cc(C(F)(F)F)cc(C(F)(F)F)c1)c1cc(Cl)ccc1O`, the Potency was 1.32 µM (active).

As to `Cc1ccc(C(=O)Nc2ccc(CN3CCN(C)CC3)c(C(F)(F)F)c2)cc1C#Cc1cnc2cccnn12`, the Potency is 1.48 µM (active).

Consider `COC(=O)Nc1nc2ccc(C(=O)c3ccc(F)cc3)cc2[nH]1`, for which the Potency was 0.264 µM (active).

With `CN1CCN(Cc2ccc(NC(=O)Nc3ccc(Oc4cc(NC(=O)C5CC5)ncn4)cc3)cc2C(F)(F)F)CC1`, the Potency was 0.296 µM (active).

Take `CNC(=O)c1cc(Oc2ccc(NC(=O)Nc3cc(C(C)(C)C)nn3-c3ccc4ncccc4c3)c(F)c2)ccn1`: the Potency was 4.69 µM (active).

For `Cc1c(Cn2c(C)nc3c(C(=O)O)cc(N4CCOCC4)cc32)cccc1C(F)(F)F`, the Potency was 5.9 µM (active).

On to `CCN(CC)CCCCNc1ncc2cc(-c3cc(OC)cc(OC)c3)c(NC(=O)NC(C)(C)C)nc2n1`, for which the Potency is 20.9 µM (active).

With `Cc1nc2cnc3ccc(C#Cc4cccnc4)cc3c2n1-c1ccc(C(C)(C)C#N)cc1`, the Potency was 0.118 µM (active).

With `CCN1CCN(CC(=O)Nc2ccc(-c3cccc4c(=O)cc(N5CCOCC5)oc34)c3sc4ccccc4c23)CC1`, the Potency is 1.48 µM (active).

For the compound `c1cc(-c2cnn3cc(-c4ccc(OCCN5CCCCC5)cc4)cnc23)ccn1`, the Potency is 11.8 µM (active).

Turning to `C=C1C(=CC=C2CCC[C@]3(C)[C@@H]([C@H](C)C=C[C@H](C)C(C)C)CC[C@@H]23)C[C@@H](O)C[C@@H]1O`, the Potency was 5.9 µM (active).

On to `CC(C)c1cnn2c(NCc3ccccc3)cc(N[C@@H](CO)[C@H](O)CO)nc12`, for which the Potency was 0.264 µM (active).

As for `CN(c1ncccc1CNc1nc(Nc2ccc3c(c2)CC(=O)N3)ncc1C(F)(F)F)S(C)(=O)=O`, the Potency was 5.9 µM (active).

The values above are taken from PubChem BioAssay (NCATS).
